# Results reported in the OligoGym collection.
# Molecular target: OLFML2A
# Experiment: pooled miR-30 sensor sort-seq; sequence = guide strand
# Conditions: shRNA
# Further: reference of the scale not given here.
row,Sequence,sensor-assay potency score (higher = more potent)
1,TTATACTTGACTTTGTTCTAAA,-0.893
2,TTCAAACATACAGACATCCAGG,-0.00393
3,TTGTAGTCGATCTGGGTGGTGT,-0.246
4,TTGTAGTAGGTGAAGCCCCGGA,-0.647

# Molecular target: OLIG1
# Experiment: as above
# Conditions: shRNA
row,Sequence,sensor-assay potency score (higher = more potent)
1,TTACCTATTTTAGTAAATCGGG,-0.775
2,TAACGTCTGTAACAAATCGAAA,-1.41
3,TATGTAGCTCTTCAACTGCAAG,-1.7
4,TTGGTTTTCGTTTTTAAGCAAG,-1.05
5,TACAGCTCTCCAAACAGCTGGT,-0.013
6,TAGTAAATCGGGAACACTGGAT,-0.186
7,TCGGCTACTACCAACAACCAAA,-1.38
8,TTGCTTTCTAAGAAACCCCCAG,-0.585
9,TTAACGTCTGTAACAAATCGAA,-0.686
10,TACCTATTTTAGTAAATCGGGA,-0.985
11,TTGTTGATTCTGTACACCGTCA,-0.445
12,TTTAAGAGCGAAAACTCTCTGC,-0.0663

# Molecular target: OMD
# Experiment: as above
# Conditions: shRNA
row,Sequence,sensor-assay potency score (higher = more potent)
1,TATTTCATTATTTTGTAGGTAT,0.614
2,TATAGGTTTTGTGAAGTCGTAA,-0.621
3,TTGTAGTAGATTTGGAAGCTTA,-0.257
4,TTCATTGTAACCAAGAAGGAGT,-0.273
5,TTGGTCATAGTCTTCATCCCAC,-0.0587
6,TTTGTTGTGTCCAACACTGAGT,-0.557
7,TTTGTCGAAGTATTTTTCGGGT,-0.262
8,TTGTGTGACATTCTTAGAGTAT,-0.365
9,TTAAATTCAATTCTGATCTTAT,-0.256
10,TTAGTTGTATTGTTTGACCATT,-0.906
11,TAGTGCTTCGTTGTTCACCATA,-1.2
12,TTTGAGTAAGTTCTAATCCTAT,-0.412

# Molecular target: OPRK1
# Experiment: as above
# Conditions: shRNA
row,Sequence,sensor-assay potency score (higher = more potent)
1,TTACTATCTTGCACAGCACATC,-1.6
2,TTTCGGACTCTGCTAGTGCTCT,-0.953
3,TAGCTGGAGAGAGCAGCTGTGC,-1.45
4,ATCACGAACATGACCAGCGAGT,-1.24
5,TATCTTGCACAGCACATCCCCA,-0.82
6,ATGACATCGACGTCTTCCCTGA,-0.669
7,TATCGGATGATCACGAACATGA,-0.746
8,TTCATGAAGAGGTCCCACCAGG,-0.714
9,TTGTAGTAACTAAAGCATCTGC,-0.405
10,AATAGCTGGAGAGAGCAGCTGT,0.381
11,TTGGTTGCTGTCTTCATCTTTG,-0.766
12,TTGCTGTCTTCATCTTTGTGTA,-0.644
